Test results: PubChem BioAssay (NCI)
Compounds without any hit were thinned out: in the full panel of roughly 83,000, 20% have a hit.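 Step 1: grow cells in 96-well plates. Step 2: add test compound at a single concentration. Step 3: incubate 48 h. Step 4: record percent growth.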 A number with no mark means an inactive call. The source made the active and inactive calls. Rule for the calls: active = growth percent below 10; inactive = the rest.

Tests used:
Assay in all cases: NCI-60 one-dose screen, 48 h (100 = growth as untreated, 0 = no growth, -100 = all killed)
Conditions in all cases: 10 µM
HT29 colon = tested on: HT29 colon
SNB-75 CNS = tested on: SNB-75 CNS
SNB-19 CNS = tested on: SNB-19 CNS
U251 CNS = tested on: U251 CNS
PC-3 prostate = tested on: PC-3 prostate
SK-MEL-5 melanoma = tested on: SK-MEL-5 melanoma
UACC-62 melanoma = tested on: UACC-62 melanoma
LOX IMVI melanoma = tested on: LOX IMVI melanoma
SK-MEL-28 melanoma = tested on: SK-MEL-28 melanoma
SK-MEL-2 melanoma = tested on: SK-MEL-2 melanoma
EKVX NSCLC = tested on: EKVX NSCLC
SN12C renal = tested on: SN12C renal
UO-31 renal = tested on: UO-31 renal
TK-10 renal = tested on: TK-10 renal
ACHN renal = tested on: ACHN renal
CAKI-1 renal = tested on: CAKI-1 renal
A498 renal = tested on: A498 renal
CCRF-CEM leukemia = tested on: CCRF-CEM leukemia
MOLT-4 leukemia = tested on: MOLT-4 leukemia
SR leukemia = tested on: SR leukemia

| Structure (SMILES) | growth (HT29 colon) | growth (SNB-75 CNS) | growth (SNB-19 CNS) | growth (U251 CNS) | growth (PC-3 prostate) | growth (SK-MEL-5 melanoma) | growth (UACC-62 melanoma) | growth (LOX IMVI melanoma) | growth (SK-MEL-28 melanoma) | growth (SK-MEL-2 melanoma) | growth (EKVX NSCLC) | growth (SN12C renal) [%] | growth (UO-31 renal) | growth (TK-10 renal) | growth (ACHN renal) | growth (CAKI-1 renal) | growth (A498 renal) | growth (CCRF-CEM leukemia) | growth (MOLT-4 leukemia) | growth (SR leukemia) |
| --- | --- | --- | --- | --- | --- | --- | --- | --- | --- | --- | --- | --- | --- | --- | --- | --- | --- | --- | --- | --- |
| Cc1cc(C)c(CCc2cc(C)c(C)cc2C)cc1C | 100% | 98.3% | 105% | 93.9% | 106% | 103% | 101% | 91.7% | 108% | 109% | 102% | 107 | 92.2% | 117% | 112% | 94.1% | 98.7% | 93% | 90.5% | 90.4% |
| COc1cc(-c2nc(-c3nnc(-c4ccc(F)c(Cl)c4)o3)c3ccccn23)cc(OC)c1OC | 15.2% | 3.25% (active) | 4.53% (active) | 31.8% | 56.1% | 39.7% | 33.9% | 58.2% | 41.4% | 25.8% | 64.2% | 43.9 | 29.5% | 56.7% | 10.7% | 58% | 40.6% | 68.6% | 67% | 42.4% |
| Cc1cc2ccccc2nc1-c1ccccc1F | 119% | 112% | 110% | 91.1% | 94.3% | 102% | 105% | 97.8% | 116% | 111% | 107% | 110 | 97.3% | 130% | 112% | 99% | 96.2% | 96.9% | 111% | 110% |
| Oc1[nH]c2ccc(Cl)cc2c1/C=c1/ccc2c(c1)N=C(c1cc(F)cc(F)c1)N=2 | 22.7% | 11% | 77% | 73.9% | 62.6% | 35.5% | 44.8% | 47.2% | 65.4% | 54.8% | 88.8% | 86.3 | 75.2% | 100% | 67.3% | 58.6% | 72.5% | 16.6% | 12.8% | 13.9% |
| COc1ccc2c(c1)C(=O)c1c-2c(OCCN2CCCCC2)nc2ccc(OC)cc12 | 1.76% (active) | 20.8% | 32.3% | 12% | 43.3% | 22.1% | 20.6% | -52.9% (active) | 72.3% | 7.82% (active) | 39.6% | 20 | -6.08% (active) | 41.1% | 9.5% (active) | -11.5% (active) | 53.7% | 14.3% | 8.36% (active) | 2.46% (active) |
| COc1cc(-c2cc(C(=O)N3CCN(C(=O)c4ccccc4NCc4ccco4)CC3)nc3cc(-c4ccccc4)nn23)cc(OC)c1OC | 1.33% (active) | 8.05% (active) | 45.4% | 24.7% | 15.8% | 3.81% (active) | 39.7% | 30% | 59.3% | 10.5% | 49% | 44.4 | 6.15% (active) | 35.8% | 53.6% | 12% | -0.0574% (active) | 19.3% | 37.8% | -2.88% (active) |
| CN(C)CCOc1nc2ccccc2c2c1-c1ccc(Cl)cc1C2=O | -33.8% (active) | -63.8% (active) | 14.9% | 0.224% (active) | 2.76% (active) | -91.6% (active) | -39.5% (active) | -37.1% (active) | -49.9% (active) | -9.67% (active) | -1.93% (active) | 11.3 | -33.1% (active) | -16.4% (active) | 10.1% | -13.7% (active) | 25.2% | 2.75% (active) | 1.17% (active) | -6.41% (active) |
| CN1c2ccccc2[C@]2(Cc3ccccc3)Cc3ccccc3N[C@H]12 | 86.9% | 89.6% | 104% | 106% | 100% | 108% | 87.5% | 104% | 99.7% | 95% | 114% | 109 | 73.4% | 114% | 103% | 112% | 113% | 92.2% | 90.2% | 91.2% |
| COc1ccc2c(c1)sc1nc(-c3ccccc3)c(-c3cccnc3)n12 | 91.5% | 95.5% | 103% | 96.2% | 88.9% | 77.7% | 82.7% | 91.4% | 110% | 120% | 83% | 98.2 | 95.2% | 116% | 97.7% | 81.2% | 58.4% | 93.1% | 86.6% | 86.6% |
| O=C(Nc1ccncc1)C(=O)c1cn(S(=O)(=O)c2cccc3ccccc23)c2ccccc12 | 42.7% | 76.5% | 80.5% | 80.7% | 68.5% | 68% | 63.7% | 61.5% | 95.3% | 68.2% | 46.9% | 92 | 58.5% | 88.3% | 87.2% | 60.4% | 80% | 59.5% | 69% | 21.2% |
| CCCCN(CCCC)c1cc(C(=O)CCCCCN)c2ccccc2n1 | -38% (active) | 105% | 105% | -77.9% (active) | -93.2% (active) | 98.3% | 105% | -18% (active) | 118% | 87.9% | 24% | 89.7 | -21.9% (active) | 82.6% | 85.5% | -45.4% (active) | 72.6% | -70.4% (active) | -61.5% (active) | -69.3% (active) |
| CC(=O)c1cc(Cl)ccc1O | 106% | 95.4% | 113% | 107% | 91.1% | 103% | 108% | 102% | 109% | 110% | 108% | 110 | 78.3% | 98.9% | 99.8% | 107% | 100% | 100% | 101% | 104% |
| CCN(CC)CCC(CNc1c(C)cnc2cc(Cl)ccc12)c1ccc(Cl)cc1 (stereo not given) | 14.8% | 65.3% | 68.1% | 48.6% | 55.9% | -94.2% (active) | -28.8% (active) | 33.6% | -88.8% (active) | 92.8% | 70.8% | 56.7 | 41.8% | 89.6% | 44.8% | 60.1% | 19.8% | 42% | 39.5% | -10.8% (active) |
| CCN(CC)CCOc1nc2ccccc2c2c1-c1ccc(OC)cc1C2=O | -12.9% (active) | 1.69% (active) | 24.6% | -10.8% (active) | 7.51% (active) | -84% (active) | 8.63% (active) | -47.2% (active) | 4.25% (active) | -2.62% (active) | 16% | 18.1 | -53.3% (active) | -1.29% (active) | -6.81% (active) | -28.6% (active) | 39.9% | 4.01% (active) | -2.16% (active) | -8.96% (active) |
| COc1cc(C)ccc1C(=O)c1ccc(C)cc1OC | 2.74% (active) | 8.51% (active) | 43.4% | 18.3% | 17.6% | 25.9% | 42.3% | 31.5% | 58.5% | 17.2% | 31.2% | 43.2 | 31.4% | 38.3% | 60.8% | 23.4% | -4.5% (active) | 14.4% | 32.3% | -10.2% (active) |
